HT1080 IDH1KD tx: HT-1080 IDH1 knockdown cell toxicity (counter line) | HT-1080 IDH1 knockdown viability, ATP luminescence, 48 h | Potency, µM (top dose mostly 46.1 µM), for inactives: at the top dose activity, negative = toxicity, usual class: cytotoxic | 360,000 tested, 2% active | AID 686971;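 note: 0% = DMSO wells and -100% = cell-free medium wells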
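Assay cells: HT-1080 with IDH1 knockdown, 750 per well, RPMI/5% FBS. Exposure: 48 h at 37 °C following 2 h pre-incubation. Read: CellTiter-Glo luminescence; fitted concentration-response, curve class assigned.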
KB-3-1 cytotox: KB-3-1 parental cell cytotoxicity | KB-3-1 viability, CellTiter-Glo ATP luminescence, 72 h | Potency, µM (doses to about 46.1 µM), actives largely listed as cytotoxic | 400,000 tested, 1.4% active; note: % is set by controls: 0 for no effect and ±100 for the full control effect; nearly all actives have a fitted effect of over 60% in size
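Viability of parental KB-3-1 cells, measured by CellTiter-Glo luminescence, followed a 72 h incubation at 37 °C with pinned compounds in phenol-red-free DMEM containing 10% FBS.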
HT1080NT lethal: kills 2HG-producing HT-1080-NT fibrosarcoma cells; Potency, µM (doses to about 46.1 µM), inactives show at the highest dose activity, negative = less viability, actives largely listed as cytotoxic; HT-1080-NT fibrosarcoma viability, CellTiter-Glo ATP luminescence, 48 h; 360,000 tested, 1.6% active;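 note: NT is the 2HG producing partner of a matched IDH1 knockdown line; 0% = DMSO-treated cells and -100% = media-only wells without cells; nearly all actives have a fitted effect of over 55% in size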
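HT-1080-NT fibrosarcoma cells (2HG-overproducing), 750 cells/well in RPMI with 5% FBS, dosed after 2 h and incubated 48 h at 37C. CellTiter-Glo luminescence normalized to DMSO and no-cell wells; concentration-response curves fitted and classed.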
MCF10A rerep: induces DNA re-replication in MCF 10a normal breast cells. 350,000 tested, 2.9% active. Potency, µM (series often up to 46.1 µM), for inactives: at the top dose activity, positive = re-replication, usual class: activators. AID 624296. MCF 10A DNA re-replication, Hoechst nuclear intensity, 48 h; note: % of control where 0% means no effect; nearly all actives have a fitted effect of over 50% in size
SW480 rerep: inducers of DNA re-replication in SW480 colon cancer cells; SW480 DNA re-replication, Hoechst DNA content imaging, 48 h; Potency, µM (series often up to 46.1 µM), without a hit: at the highest dose re-replication activation, most hits filed as activators; 340,000 tested, 1.8% active; note: % of control where 0% means no effect; nearly all actives have a fitted effect of over 55% in size
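Image-based DNA-content assay: after two days of treatment, nuclei were labelled with the DNA dye Hoechst and imaged, and hits were compounds raising the count of nuclei showing high fluorescence intensity.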
KB-V1 cytotox: kills drug-selected multidrug resistant KB-V1 cells; Potency, µM (top dose mostly 46.1 µM), actives largely listed as cytotoxic; KB-V1 MDR cells viability, CellTiter-Glo, 72 h; 400,000 tested, 3.4% active; note: % is set by controls: 0 for no effect and ±100 for the full control effect; nearly all actives have a fitted effect of over 60% in size
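Luminescent ATP read-out (CellTiter-Glo, 10 min) measures survival of drug-selected KB-V1 MDR cells after 72 h, 37 degrees C compound exposure. Medium: phenol-red-free DMEM, 10% FBS. Values from fitted concentration-response curves.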
Starred values were filed as active, the others as inactive; i = inactive; ? = inconclusive; . = no result shown; [ ] = another dose, or the depositor's remark. Shown are actives, neighbours in structure and some others; about 7.9% of the full set was active somewhere. Calls come from the whole dose curve; as a rule, active = well fitted curve in the direction sought with a large enough effect; inconclusive = small, poorly fitted or top-dose-only effect, or another doubt; inactive = no such curve, though single readings can be large; an effect the other way counts as inactive or inconclusive. Potency is the fitted concentration of half-maximal effect.

SMILES | HT1080 IDH1KD tx | KB-3-1 cytotox | HT1080NT lethal | MCF10A rerep | SW480 rerep | KB-V1 cytotox
COc1ccc(CCN2C(=O)NC(NC(=O)c3ccccc3OC)(C(F)(F)F)C2=O)cc1OC (stereo unspecified) | . | i | . | . | . | i
CCN(CC)c1ccc([N+](=O)[O-])cc1C(=O)N1CCOCC1 | 9% | i | 12% | 21% | -3% | i
CC(=O)N1CCc2c(sc(NC(=O)c3ccc([N+](=O)[O-])o3)c2C(N)=O)C1 | 5.8µM* | i | 6.5µM* | . | . | i
Cc1cccc(-n2ncc3c(NCCOCCO)ncnc32)c1 | . | i | . | . | . | i
O=C(C#Cc1ccccc1)c1ccccc1 | 18µM* | i | ? | . | . | ?
CCCC(=O)Nc1cccc(NC(=O)c2ccc3c(c2)OCCO3)c1 | -5% | i | 8% | ? | ? | i
O=C1Cc2ccccc2C(c2ccc(Cl)cc2)N1 (stereo unspecified) | -23% | i | -8% | ? | -2% | i
C=CC[C@H](CC(=O)N(CCO)Cc1ccccc1)C(=O)N[C@H](COC(=O)[C@@H](CC=C)Cc1ccc(F)cc1)Cc1c[nH]c2ccccc12 | 21µM* | ? | ? | ? | ? | ?
CCOC(=O)Cc1cnc(NC(=O)CSc2nc(C)cc(C)n2)s1 | 4% | i | -3% | 4% | -4% | ?
CCOC(=O)C1=C(C)C/C(=N\NC(=O)c2ccccc2O)CC1 | ? | i | ? | 24% | 18µM* | ?
CN(C)c1cccc(NC(=O)c2ccco2)c1 | -5% | i | -2% | 21% | 3% | i
COC(=O)c1ccc2c(c1)C(C)(C)C(/C=C/c1ccccc1O)=[N+]2C | 3.5µM* | 4.5µM* | 4.5µM* | 7.1µM* | 5.6µM* | ?
O=C(COc1ccc([N+](=O)[O-])cc1)Nc1ccc(S(=O)(=O)N2CCOCC2)cc1 | -11% | i | -1% | -3% | -8% | i
CCOC(=O)c1c(-c2ccc(OC)cc2)oc2ccc(O)cc12 | ? | i | ? | ? | 1% | ?
CCN(Cc1ccccc1)S(=O)(=O)c1cn(C)cn1 | 6% | i | 10% | -2% | -35% | ?
COc1ccc(-n2c(-c3ccc(Cl)cc3)c[n+]3c2CCc2ccccc2-3)cc1 | 8.2µM* | ? | 23µM* | 10% | 30% | i
O=C(N/N=C/c1ccc2c(c1)OCO2)c1ccc(COCC(F)(F)C(F)F)cc1 | 1.3µM* | 8.2µM* | 1µM* | ? | 6.5µM* | i
CCCc1nnc(NC(=O)c2nc(S(=O)(=O)Cc3ccc(C)cc3)ncc2Cl)s1 | ? | ? | -24% | 3.7µM* | 8.2µM* | i
CCN(C(C)=O)c1nc(CSc2nnc(NC(C)C)s2)cs1 | 7% | i | 12% | 3% | -1% | 23µM*
Cc1cccnc1NC(=O)CSc1ncnc2sc(C)c(C)c12 | 7% | i | -3% | 10% | -5% | 15µM*
Cc1cc(C)c(C#N)c(SCc2nc3ccccc3c(=O)[nH]2)n1 | -1% | i | 1% | 10µM* | ? | i
Cn1nnnc1NN=Cc1ccccc1 | 2% | i | 14% | . | . | 18µM*
CS/C(=N\S(=O)(=O)c1cccs1)Nc1ccc(F)c(Cl)c1 | -5% | i | -3% | 11% | 17% | i
O=C(/C=C/c1ccccc1)NCC(=O)N/N=C/c1ccccc1[N+](=O)[O-] | -3% | i | -2% | 3% | -19% | i
CCn1c(C)nnc1SCC(=O)Nc1cccc(Cl)c1 | 9% | i | 5% | 2% | 15µM* | ?
SMILES | HT1080 IDH1KD tx | KB-3-1 cytotox | HT1080NT lethal | MCF10A rerep | SW480 rerep | KB-V1 cytotox
Cc1ccc(CNC(=O)C(=O)NCCC2CCCCN2S(=O)(=O)c2ccc(C)cc2)cc1 (stereo unspecified) | -8% | i | -1% | ? | ? | 3.7µM*
CN1CCCN(C(=O)Cc2c(Cl)cccc2Cl)c2nc3ccccc3nc21 | -17% | i | -7% | ? | 16µM* | i
Cc1ccc(CNS(=O)(=O)c2ccc3c(c2)CCN3C(=O)C2CCC2)cc1 | -2% | i | -22% | 6% | -3% | i
CCSc1nnc(NC(=O)c2nc(S(=O)(=O)Cc3ccc(F)cc3)ncc2Cl)s1 | ? | ? | ? | 27% | ? | i
Nc1ccc(S(=O)(=O)NC2(C(F)(F)F)NC(=O)N(c3ccc(F)cc3)C2=O)cc1 (stereo unspecified) | -1% | i | 4% | -22% | -10% | i
CC(=O)Nc1cccc(NC(=O)CSc2nc(=O)n(Cc3ccccn3)c3c2CCC3)c1 | 4% | i | 1% | -1% | -444% | i
O=C1CN(c2nc(-c3cccs3)nc3sc4c(c23)CCCC4)CCN1 | 13µM* | i | ? | ? | 3% | ?
CCN(CC)c1ccc(/C=C/c2cc(-c3ccccc3)c3ccccc3n2)cc1 | -21% | i | -2% | ? | 15µM* | i
O=C(CN(c1ccc(F)cc1)S(=O)(=O)c1ccccc1)Nc1ccccc1C(=O)O | 0% | i | -14% | 4% | 0% | i
Cc1cc(Cl)cc(C)c1OCCCCn1ccnc1 | ? | i | -27% | 5% | -11% | ?
CCN1c2ccccc2N(C)C1(C)c1ccccc1 (stereo unspecified) | ? | ? | ? | ? | 12µM* | i
O=[N+]([O-])c1ccc(/C=C/C2=NN(c3ccccc3)C(c3ccco3)C2)o1 (stereo unspecified) | ? | 7.3µM* | -15% | 3% | -5% | ?
CCn1c(-c2cc(Br)ccc2O)n[nH]c1=S | -23% | i | 0% | -46% | 14% | i
CCc1ccc(C(CNC(=O)c2ccc3c(=O)n(-c4ccccc4F)c(=S)[nH]c3c2)N(C)C)cc1 (stereo unspecified) | 33µM* | i | ? | ? | ? | i
O=C(O)/C=C/C(=O)NC1CCCCCCCCCCC1 | -22% | i | -15% | 1% | -9% | i
C=CC(=O)Nc1cccc(N(C)c2ccnc(Nc3ccc(N4CCN(C)CC4)cc3)n2)c1 | ? | ? | -19% | 15µM* | ? | i
Cc1ccc(N2CC(C(=O)NCc3cccs3)CC2=O)cc1 (stereo unspecified) | -3% | i | 18% | -167%[0.0737 µM] | ? | i
